The values below come from PubChem BioAssay (Tox21).

Where “and” joins values, the source holds several entries; their conditions need not be identical. Identical values can stand only once. Calls of active or inactive are those of the source. Unless noted, calls follow the shape of the dose curve; as a rule, active = well fitted curve in the direction sought with a large enough effect in the repeat runs; inconclusive = weak or mixed curves; inactive = no such curve, though single readings can be large; an effect the other way counts as inactive or inconclusive.

Experiment [1] can be described thus: qHTS assay to identify small molecule antagonists of the glucocorticoid receptor (GR) signaling pathway - cell viability counter screen (AID 720693). Also: nearly all actives have a fitted effect of over 55% in size. Also: potency is read from the fitted curve at half-maximal effect. On the technique in general: qHTS replaces the single test concentration by a dilution series.
Experiment [2] can be described thus: qHTS assay for identifying genotoxic compounds that show differential cytotoxicity against isogenic chicken DT40 cell lines with known DNA damage response pathways - wild type cell line (AID 743012). Also: nearly all actives have a fitted effect of over 60% in size. Also: potency is read from the fitted curve at half-maximal effect. In outline:
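Cytotoxicity in repair-proficient parental chicken DT40 cells serves as the comparator for Rad54/Ku70- and Rev3-deficient lines. Cells were exposed to compounds for 40 h at 37 C/5% CO2, and ATP-based luminescence (CellTiter-Glo) measured viability.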

Experiment [3] is described as follows: qHTS assay for identifying genotoxic compounds that show differential cytotoxicity against isogenic chicken DT40 cell lines with known DNA damage response pathways - Rad54/Ku70 mutant cell line (AID 743015). Also: nearly all actives have a fitted effect of over 60% in size. Also: potency is read from the fitted curve at half-maximal effect.
Experiment [4] can be described thus: qHTS assay to identify small molecule antagonists of the androgen receptor (AR) signaling pathway - cell viability counter screen (AID 743033; also: nearly all actives have a fitted effect of over 45% in size).
Experiment [5] is described as follows: qHTS assay to identify small molecule antagonists of the androgen receptor (AR) signaling pathway using the MDA cell line - cell viability counter screen (AID 743041; also: nearly all actives have a fitted effect of over 45% in size). In outline: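 qHTS viability read-out; MDA-kb2 AR-luc; R1881-stimulated; 16 h exposure at 37C, 0% CO2; CellTiter-Fluor, 30 min; fluorescence intensity.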
The nature of experiment [6]: qHTS assay to identify small molecule antagonists of the thyroid receptor (TR) signaling pathway - cell viability counter screen (AID 743064). Also: nearly all actives have a fitted effect of over 50% in size. Also: potency is read from the fitted curve at half-maximal effect. In outline:
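Fluorescence from CellTiter-Fluor, added after 23.5 h exposure at 37 °C, reported viability of GH3.TRE-Luc cells co-treated with compound and 1 nM T3. Measured in the same wells as the luciferase TR readout.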

The nature of experiment [7]: qHTS assay to identify small molecule antagonists of the thyroid receptor (TR) signaling pathway (AID 743065). Also: nearly all actives have a fitted effect of over 55% in size. Also: potency is read from the fitted curve at half-maximal effect. The essentials:
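GH3.TRE-Luc rat pituitary cells carrying two TR response elements driving luciferase were plated for 4 h, given compound plus 1 nM T3 (final), and incubated 23.5 h at 37 C. ONE-Glo luminescence measured reporter inhibition; CellTiter-Fluor fluorescence tracked cytotoxicity.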

For experiment [8], the system named is thyroid hormone receptor (rat, GH3 cells). Description: qHTS assay to identify small molecule agonists of the thyroid receptor (TR) signaling pathway (AID 743066; calls by dose curve).
Experiment [9] deals with Estrogen receptor (Homo sapiens) (UniProt P03372). In words: qHTS assay to identify small molecule antagonists of the estrogen receptor alpha (ER-alpha) signaling pathway (AID 743069; active = well fitted curve in the direction sought with a large enough effect in the signal ratio in the repeat runs, not every such curve was filed as active; inconclusive = weak or mixed curves, or effect the other way; inactive = no such curve, though single readings can be large or run the other way; the % refers to the signal ratio; also: potency is read from the fitted curve at half-maximal effect). In outline: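 Screening used a UAS-driven beta-lactamase reporter integrated into HEK293 cells expressing ER-alpha, stimulated with 17beta-estradiol alongside test compounds over 18 hr at 37C; signal came from LiveBLAzer B/G FRET fluorescence.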

A short description of experiment [10]: qHTS assay to identify small molecule antagonists of the estrogen receptor alpha (ER-alpha) signaling pathway - cell viability counter screen (AID 743074; calls by dose curve; also: nearly all actives have a fitted effect of over 45% in size).
Experiment [11] addresses Estrogen receptor (Homo sapiens) (UniProt P03372). In words: qHTS assay to identify small molecule agonists of the estrogen receptor alpha (ER-alpha) signaling pathway (AID 743075; calls by dose curve; also: potency is read from the fitted curve at half-maximal effect).
For experiment [12] the target is unchanged. Description: qHTS assay to identify small molecule agonists of the estrogen receptor alpha (ER-alpha) signaling pathway using the BG1 cell line (AID 743079). Also: nearly all actives have a fitted effect of over 20% in size. Also: potency is read from the fitted curve at half-maximal effect.
The nature of experiment [13]: qHTS assay to identify small molecule antagonists of the estrogen receptor alpha (ER-alpha) signaling pathway using the BG1 cell line (AID 743080; calls by dose curve;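 also: BG1 cells stimulated with 17beta-estradiol alongside compound; nearly all actives have a fitted effect of over 25% in size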; also: potency is read from the fitted curve at half-maximal effect). In outline: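 BG1-Luc-4E2 cells (endogenous full-length ER-alpha, stable 4×ERE-luciferase) were starved 5 days in phenol-red-free medium with 10% charcoal-stripped FBS, plated 24 h, then given compound plus 17beta-estradiol for 21.5 h at 37 C; ONE-Glo luminescence read after 30 min.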

Experiment [14] can be described thus: qHTS assay to identify small molecule antagonists of the estrogen receptor alpha (ER-alpha) signaling pathway using the BG1 cell line - cell viability counter screen (AID 743081).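 Also: compound given together with 17beta-estradiol as the ER stimulus; series mostly up to about 70 µM; nearly all actives have a fitted effect of over 45% in size.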
The next experiment concerns the target Aromatase (Homo sapiens) (UniProt P11511). Description: qHTS assay to identify aromatase inhibitors (AID 743083). Also: nearly all actives have a fitted effect of over 55% in size. Also: potency is read from the fitted curve at half-maximal effect.
Experiment [15] is described as follows: qHTS assay for identifying genotoxic compounds that show differential cytotoxicity against isogenic chicken DT40 cell lines with known DNA damage response pathways - Rev3 mutant cell line (AID 743014). Also: nearly all actives have a fitted effect of over 55% in size. Also: potency is read from the fitted curve at half-maximal effect.
Experiment [16] addresses Androgen receptor (Homo sapiens) (UniProt P10275). Description: qHTS assay to identify small molecule agonists of the androgen receptor (AR) signaling pathway using the MDA cell line (AID 743040; also: nearly all actives have a fitted effect of over 20% in size). In outline: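 Agonist activity is measured as luciferase luminescence in human MDA-kb2 cells whose MMTV reporter responds to both AR and GR. Compounds in DMSO incubate 16 h at 37C, 0% CO2, and ONE-Glo is read after 30 min.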

The target is the same in experiment [17]. In words: qHTS assay to identify small molecule antagonists of the androgen receptor (AR) signaling pathway using the MDA cell line (AID 743042). The essentials: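 MDA-kb2 cells (human breast carcinoma, stably carrying an MMTV-luciferase reporter responsive to AR and GR) were plated at 3,000 cells/well and preincubated 5 hr at 37C, then given compound plus R1881 agonist for 16 h. ONE-Glo luminescence was read.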

For experiment [18] the target is unchanged. In words: qHTS assay to identify small molecule antagonists of the androgen receptor (AR) signaling pathway (AID 743035; active = well fitted inhibition curve with a large enough effect in the signal ratio in the repeat runs, not every such curve was filed as active; inconclusive = weak or mixed curves, or effect the other way; inactive = no such curve, though single readings can be large or run the other way; the % refers to the signal ratio; also: potency is read from the fitted curve at half-maximal effect). In outline:
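Steps: seed AR-UAS-bla GripTite HEK293 cells, incubate 4 h at 37C; pin in test compound, then add agonist R1881; incubate 16 h at 37C; add LiveBLAzer B/G FRET substrate, 2 h at room temperature; read fluorescence.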

Androgen receptor (Homo sapiens), sequence (P10275 whole entry, looked up): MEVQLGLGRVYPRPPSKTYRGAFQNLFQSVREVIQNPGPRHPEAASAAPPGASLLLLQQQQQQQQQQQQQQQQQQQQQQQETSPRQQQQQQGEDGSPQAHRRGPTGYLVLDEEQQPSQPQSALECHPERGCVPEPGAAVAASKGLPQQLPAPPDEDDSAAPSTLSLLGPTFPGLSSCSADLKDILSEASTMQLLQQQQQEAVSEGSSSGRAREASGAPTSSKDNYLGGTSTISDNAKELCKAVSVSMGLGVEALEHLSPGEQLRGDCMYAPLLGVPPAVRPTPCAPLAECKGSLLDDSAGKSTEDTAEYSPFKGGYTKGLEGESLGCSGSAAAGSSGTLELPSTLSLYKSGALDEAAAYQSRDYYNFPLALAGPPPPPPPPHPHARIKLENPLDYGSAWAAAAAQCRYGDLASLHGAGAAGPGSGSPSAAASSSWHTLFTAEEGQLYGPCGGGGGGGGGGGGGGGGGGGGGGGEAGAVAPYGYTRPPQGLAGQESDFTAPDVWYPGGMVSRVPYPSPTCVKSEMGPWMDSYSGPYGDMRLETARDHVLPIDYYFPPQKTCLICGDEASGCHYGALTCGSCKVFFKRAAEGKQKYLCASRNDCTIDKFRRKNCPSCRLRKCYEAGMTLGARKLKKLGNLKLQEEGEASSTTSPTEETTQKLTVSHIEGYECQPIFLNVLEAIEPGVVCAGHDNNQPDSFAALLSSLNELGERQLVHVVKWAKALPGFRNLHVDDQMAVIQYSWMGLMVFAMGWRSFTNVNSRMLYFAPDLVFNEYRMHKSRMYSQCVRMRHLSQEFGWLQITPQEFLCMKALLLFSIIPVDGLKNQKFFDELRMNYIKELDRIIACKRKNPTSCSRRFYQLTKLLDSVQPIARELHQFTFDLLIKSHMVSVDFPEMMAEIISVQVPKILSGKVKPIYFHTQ
Estrogen receptor (Homo sapiens), sequence (P03372 whole entry, looked up): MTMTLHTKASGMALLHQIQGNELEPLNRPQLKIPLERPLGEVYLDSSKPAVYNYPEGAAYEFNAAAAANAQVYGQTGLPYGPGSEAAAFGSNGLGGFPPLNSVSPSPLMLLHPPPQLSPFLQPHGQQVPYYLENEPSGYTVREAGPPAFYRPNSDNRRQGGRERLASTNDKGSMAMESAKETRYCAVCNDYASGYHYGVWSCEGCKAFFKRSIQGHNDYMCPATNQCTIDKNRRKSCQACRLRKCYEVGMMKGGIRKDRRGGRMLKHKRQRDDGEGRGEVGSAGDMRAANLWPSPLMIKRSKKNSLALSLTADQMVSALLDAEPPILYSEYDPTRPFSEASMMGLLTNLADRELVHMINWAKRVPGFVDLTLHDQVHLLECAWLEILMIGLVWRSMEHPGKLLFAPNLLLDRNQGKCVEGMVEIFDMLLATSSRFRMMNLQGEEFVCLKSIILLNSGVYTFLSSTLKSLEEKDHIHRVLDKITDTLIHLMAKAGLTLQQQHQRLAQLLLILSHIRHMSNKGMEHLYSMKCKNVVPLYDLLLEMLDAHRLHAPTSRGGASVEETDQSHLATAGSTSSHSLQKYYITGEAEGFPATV
Aromatase (Homo sapiens), sequence (P11511 whole entry, looked up): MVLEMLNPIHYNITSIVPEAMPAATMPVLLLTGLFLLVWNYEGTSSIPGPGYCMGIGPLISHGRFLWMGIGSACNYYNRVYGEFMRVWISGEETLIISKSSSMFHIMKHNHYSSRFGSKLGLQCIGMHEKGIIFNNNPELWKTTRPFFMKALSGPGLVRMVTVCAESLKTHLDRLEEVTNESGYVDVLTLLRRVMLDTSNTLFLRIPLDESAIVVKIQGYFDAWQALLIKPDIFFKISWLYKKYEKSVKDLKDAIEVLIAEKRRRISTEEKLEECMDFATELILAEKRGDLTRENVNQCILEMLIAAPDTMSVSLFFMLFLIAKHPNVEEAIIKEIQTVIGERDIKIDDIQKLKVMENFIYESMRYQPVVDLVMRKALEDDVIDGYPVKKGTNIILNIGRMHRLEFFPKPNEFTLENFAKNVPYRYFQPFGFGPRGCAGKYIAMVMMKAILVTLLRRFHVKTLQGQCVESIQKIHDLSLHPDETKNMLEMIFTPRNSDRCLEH

Regarding `NNC(=O)c1ccccc1`, the Potency entry in experiment [1], in [2], in experiment [3], in experiment [4], in experiment [5] and in experiment [6] was “inactive” each time. For the same molecule, the Potency result in [7], in experiment [9], in [10], in experiment [11], in [13] and in experiment [14] was “inactive” in each case. Also, the Potency result with Aromatase (Homo sapiens) is “inactive”. In [8], the result was inactive. Moreover, the Potency in [12] is 19.9 µM (active).

On to `CC(C)Oc1cccc(NC(=O)c2ccccc2C(F)(F)F)c1`, for which the Potency result in [1], in experiment [4], in [9], in experiment [11], in experiment [12] and in experiment [13] was “inactive” in each case. For the same molecule, the Potency in experiment [2] was 15.4 µM (active); in experiment [15], 15.4 µM (active); in experiment [3], 30.6 µM (active). Besides, the result in [8] was inactive.

In the case of `COc1cc(C=O)cc2c1[C@H](COC(N)=O)[C@]1(OC(C)=O)ON2C[C@H]2[C@@H]1N2C(C)=O`, the Potency in experiment [1] is 0.49 µM (active); in experiment [2] it was 0.0154 µM (active); in experiment [3], 0.0069 µM (active); in experiment [6], 0.864 µM (active); in [7] it was 0.433 µM (active); in experiment [9] it was 5.49 µM [inconclusive] (active). Further, the values for the Potency (in experiment [13]; with Aromatase (Homo sapiens)) were 0.217 µM (active) and 3.44 µM (active), respectively. Besides, the outcome in [8] was inactive. Also, the Potency result in experiment [11] was “inactive”.

For the molecule `CCCCOCN(C(=O)CCl)c1c(CC)cccc1CC`, the Potency entry in [1], in experiment [16], in experiment [5], in experiment [10], in experiment [11] and in experiment [13] was “inactive” throughout. Moreover, the Potency entry in experiment [14] is “inactive”. In addition, the Potency in experiment [2] is 8.63 µM (active); in experiment [15], 9.69 µM (active); in [3] it was 9.69 µM (active); in experiment [17], 54.5 µM (active); in experiment [7], 61.1 µM (active); in the experiment with Aromatase (Homo sapiens), 61.1 µM (active).

As for `O=C1NCN(c2ccccc2)C12CCN(CC1COc3ccccc3O1)CC2` (stereo not drawn), the Potency entry in [1], in experiment [15], in experiment [4], in [5], in experiment [9] and in [10] was “inactive” throughout. Further, the Potency entry (in experiment [11]; in experiment [13]; in experiment [14]; with Aromatase (Homo sapiens)) was “inactive” in each case. For the same molecule, the Potency in [2] was 23.7 µM (active). In addition, the call in experiment [8] was inactive.

With `Fc1ccc(Oc2ccnc3cc(Cl)cc(Cl)c23)cc1`, the Potency entry in experiment [1], in [4], in experiment [10], in [11], in experiment [12] and in experiment [14] was “inactive” in each case. In the experiment with Aromatase (Homo sapiens), the Potency result was “inactive”. Also, the Potency in experiment [2] was 61.1 µM (active); in experiment [15] it was 68.6 µM (active); in experiment [3] it was 61.1 µM (active); in experiment [7], 68.6 µM (active).

Consider `CCOC(=O)C1(c2ccccc2)CCN(CCC(C#N)(c2ccccc2)c2ccccc2)CC1`, for which the Potency result (in experiment [1]; in experiment [16]; in experiment [13]; in experiment [14]; with Aromatase (Homo sapiens)) was “inactive” each time. Further, the Potency is 2.98 µM (active) and 5.31 µM (active) in experiment [2]; 3.76 µM (active) and 10.6 µM (active) in experiment [15]; 5.31 µM (active) and 9.44 µM (active) in experiment [3]; 10.7 µM (active) and 13.4 µM (active) in experiment [18]; 26.6 µM (active) and 53.1 µM (active) in experiment [17]; 9.44 µM (active) and 15 µM (active) in experiment [7]. The Potency in experiment [9] is 6.01 µM [inconclusive] (active); in experiment [11] it was 53.5 µM [inconclusive] (active). Besides, the molecule was classed as inactive in experiment [8].

Consider `CCC(C)c1cc([N+](=O)[O-])cc([N+](=O)[O-])c1OC(=O)C=C(C)C` (stereo not drawn), for which the Potency result in experiment [1], in experiment [16], in experiment [10] and in experiment [14] was “inactive” throughout. Further, the Potency in experiment [2] was 21.7 µM (active); in [15] it was 27.3 µM (active); in experiment [3] it was 19.3 µM (active); in experiment [7], 21.7 µM (active); with Aromatase (Homo sapiens), 48.6 µM (active). Besides, the result in experiment [8] was inactive.

`CC(Cc1ccc(C(C)(C)C)cc1)CN1C[C@@H](C)O[C@@H](C)C1` (stereo partly drawn): the Potency entry in experiment [1], in experiment [6], in experiment [10] and in [14] was “inactive” each time. The Potency in experiment [2] was 9.69 µM (active); in experiment [15], 5.45 µM (active); in experiment [3], 4.86 µM (active). In addition, the call in experiment [8] was inactive.

Regarding `CC(=O)c1cc(C(C)(C)C)cc2c1CCC2(C)C`, the Potency result in experiment [1], in experiment [2], in experiment [15], in experiment [4], in experiment [5] and in [9] was “inactive” throughout. The Potency entry in experiment [11], in [12] and in [14] was “inactive” each time. The Potency in experiment [6] was 43.3 µM (active); in experiment [7] it was 48.6 µM (active); in the experiment with Aromatase (Homo sapiens), 68.6 µM (active). Moreover, the molecule was called inactive in experiment [8].

Turning to `COc1ccc(OC)c(CC(C)N)c1` (stereo not drawn), the Potency entry in experiment [1], in [2], in experiment [15], in experiment [3], in [4] and in experiment [6] was “inactive” throughout. Also, the Potency result (in experiment [9]; in [11]; in [12]; in experiment [13]; in experiment [14]; with Aromatase (Homo sapiens)) was “inactive” throughout.
